The values below come from PubChem BioAssay.

Experiment [1] can be described thus: stimulators of nuclear beta-catenin in C2C12, primary screen, imaging, WNT3A-conditioned medium, mouse C2C12, NPC library (AID 1117326). Further: reference of the scale not given here. Conditions: stronger effect = higher value.
Experiment [2] is described as follows: stimulators of insulin release from INS-1E, primary screen, cell-based, 5 mM glucose, NPC library (AID 1117329;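 active means compound raises insulin release from rat beta cells at 5 mM glucose, no numeric limit stated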; further: reference of the scale not given here). Conditions: rat INS-1E insulin secretion, at 10 µM, stronger effect = higher value.
A short description of experiment [3]: growth inhibition of GSK3B-pretreated HCT116 cells – cell-based, CellTiter-Glo, 0.2 to 20 µM (AID 1117336;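 active means compounds lowering colon cancer cell viability after pretreatment blocking the GSK3B kinase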). Conditions: HCT116 viability after GSK3B inhibitor, at 20 µM, stronger effect = higher value. On the technique in general: In ATP-based viability assays light output follows the ATP content of the culture.
Experiment [4] in a line: inhibition of endothelial tube formation, primary screen, imaging, VEGF stimulated, CD31 staining, tube area, NPC library (AID 1117340;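 active means compound that reduces growth-factor-driven endothelial tube area in a mixed cell culture, no cutoff stated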). Conditions: VEGF-stimulated ADSC/ECFC co-culture, at 10 µM, stronger effect = higher value.
Experiment [5] in a line: glucagon-like peptide 1 release enhancers, primary assay, NCI-H716 cell line, NPC library (AID 1117341;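 active means compound raises GLP1 secretion from the human gut endocrine cells, with no numeric limit stated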; further: reference of the scale not given here). The settings on record: NCI-H716 cells, at 10 µM, stronger effect = higher value.
Experiment [6] in a line: HCT116 colon cancer cell growth inhibition, primary screen, CellTiter-Glo luminescence, NPC library (AID 1117342;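 active means compounds that lower survival of HCT116 colon cancer cells in the luminescence readout, no numeric limit stated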). The settings on record: at 20 µM (top of the series).
Experiment [7] in a line: CellTiter-Glo luminescent readout of SW480 viability loss, NPC library primary (AID 1117343;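 active means compounds that lower viability of the colon cancer cells in the luminescence readout, with no numeric limit stated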). Conditions: CellTiter-Glo luminescence; at 20 µM (top of the series).
Experiment [8] is described as follows: decreased DLD-1 cellular survival, CellTiter-Glo luminescent readout, NPC compound collection, primary HTS (AID 1117346;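 active means compounds that lower survival of DLD-1 colon cancer cells in the luminescence readout, no cutoff given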). Conditions: DLD-1 viability, CellTiter-Glo luminescence; at 20 µM (top of the series).

Activity calls are given as the source filed them. Unless noted, no stated cut-off is given here; in the data, active means nuclear beta-catenin stimulation mostly above about 4.2% (no sharp cut-off); inactive means mostly below about 10%.

As to `CCOC(=O)c1cccnc1`, the nuclear beta-catenin stimulation in experiment [1] (at 10 µM) was 0.1% (inactive); in experiment [1] (stimulation, at 2 µM), 0.3%. Besides, in experiment [2], the insulin secretion stimulation was -2.3% (inactive). The viability decrease in experiment [3] was -2.55% (inactive). In experiment [4], the tube area decrease was -7.8% (inactive). Also, the GLP1 secretion stimulation in experiment [5] was 1.1% (inactive). Besides, in experiment [6], the inhibition of viability was -17.8% (inactive). Besides, the viability decrease (inhibition) is 58.1% (active) in experiment [7] and -9.05% (inactive) in experiment [8].
For the compound `CN(C)C(=S)SC(=S)N(C)C`, the nuclear beta-catenin stimulation in experiment [1] (at 10 µM) is 31.6% (inactive); in experiment [1] (stimulation, at 2 µM), 11.3%. In addition, in experiment [2], the insulin secretion stimulation is -0.3% (inactive). Moreover, the viability decrease in experiment [3] was -6.55% (inactive). The tube area decrease in experiment [4] was -36.6% (inactive). In experiment [5], the GLP1 secretion stimulation is 4.1% (inactive). Moreover, the inhibition of viability in experiment [6] was 11.5% (inactive). Further, the viability decrease (inhibition) is 35.3% (inactive) in experiment [7] and 0.2% (inactive) in experiment [8].
With `O=Cc1ccc(O)c(O)c1O`, the nuclear beta-catenin stimulation in experiment [1] (at 10 µM) is 1.4% (inactive); in experiment [1] (stimulation, at 2 µM) it was 1.9%. Further, in experiment [2], the insulin secretion stimulation is -1.7% (inactive). For the same compound, the viability decrease in experiment [3] is 87.5% (active). The tube area decrease in experiment [4] was 3.3% (inactive). Besides, the GLP1 secretion stimulation in experiment [5] is 3.4% (inactive). Also, the inhibition of viability in experiment [6] is 44.2% (inactive). Besides, the viability decrease (inhibition) in experiment [7] is 78.5% (active); in experiment [8], 36.5% (inactive).
In the case of `O=C(O)c1ccc(OCCN2CCCCC2)cc1`, the nuclear beta-catenin stimulation in experiment [1] (at 10 µM) was -1% (inactive); in experiment [1] (stimulation, at 2 µM), -0.1%. In addition, the insulin secretion stimulation in experiment [2] is -2.35% (inactive). Moreover, the viability decrease in experiment [3] is 2.1% (inactive). Besides, the tube area decrease in experiment [4] was 4.5% (inactive). Besides, the GLP1 secretion stimulation in experiment [5] is 4% (inactive). Besides, the inhibition of viability in experiment [6] is -8.6% (inactive). The viability decrease (inhibition) was -5.5% (inactive) in experiment [7] and 0.5% (inactive) in experiment [8].
For the compound `COc1ccc(/C=C/C(=O)c2ccc(OC)cc2OC)cc1`, the nuclear beta-catenin stimulation in experiment [1] (at 10 µM) was 7.4% (inactive); in experiment [1] (stimulation, at 2 µM) it was -0.5%. For the same compound, the insulin secretion stimulation in experiment [2] was 2.6% (inactive). Also, the viability decrease in experiment [3] was 77.7% (active). The tube area decrease in experiment [4] was 54.9% (active). Also, the GLP1 secretion stimulation in experiment [5] is -6.1% (inactive). Besides, in experiment [6], the inhibition of viability is 58.1% (active). Also, the viability decrease (inhibition) was 94.5% (active) in experiment [7] and 81.6% (active) in experiment [8].
Turning to `O=C(O)Cn1cnnn1`, the nuclear beta-catenin stimulation in experiment [1] (at 10 µM) is 0.5% (inactive); in experiment [1] (stimulation, at 2 µM), -0.1%. Further, the insulin secretion stimulation in experiment [2] was -0.9% (inactive). In addition, the viability decrease in experiment [3] was -1.1% (inactive). Moreover, the tube area decrease in experiment [4] is -3.2% (inactive). For the same compound, the GLP1 secretion stimulation in experiment [5] was 3.3% (inactive). Further, the inhibition of viability in experiment [6] was 4.9% (inactive). Moreover, the viability decrease (inhibition) in experiment [7] was -14.8% (inactive); in experiment [8], 6% (inactive).
`Oc1ccc(C(O)CNCCCCCCNCC(O)c2ccc(O)c(O)c2)cc1O` (stereo unspecified): the nuclear beta-catenin stimulation in experiment [1] (at 10 µM) was -0.7% (inactive); in experiment [1] (stimulation, at 2 µM), -2.3%. Moreover, in experiment [2], the insulin secretion stimulation is 1.65% (inactive). Also, the viability decrease in experiment [3] was 76.1% (active). The tube area decrease in experiment [4] was -0.1% (inactive). In experiment [5], the GLP1 secretion stimulation is 4.5% (inactive). For the same compound, the inhibition of viability in experiment [6] was 43% (inactive). Moreover, the viability decrease (inhibition) in experiment [7] is 42.9% (inactive); in experiment [8], 40.4% (inactive).
`O=C(OCC(O)CO)c1ccccc1Nc1ccnc2c(C(F)(F)F)cccc12` (stereo unspecified): the nuclear beta-catenin stimulation in experiment [1] (at 10 µM) is 1% (inactive); in experiment [1] (stimulation, at 2 µM) it was 0.5%. The insulin secretion stimulation in experiment [2] was -0.3% (inactive). Moreover, the viability decrease in experiment [3] is -37% (inactive). The tube area decrease in experiment [4] was -5.3% (inactive). Besides, the GLP1 secretion stimulation in experiment [5] is 4.1% (inactive). The inhibition of viability in experiment [6] was 12% (inactive). In addition, the viability decrease (inhibition) in experiment [7] is 30.4% (inactive); in experiment [8], -17.2% (inactive).
Consider `CCC(CN)=C(c1ccccc1)c1ccccc1`, for which the nuclear beta-catenin stimulation in experiment [1] (at 10 µM) was -0.1% (inactive); in experiment [1] (stimulation, at 2 µM), 0.1%. The insulin secretion stimulation in experiment [2] is 29.4% (active). For the same compound, the viability decrease in experiment [3] is 17.9% (inactive). For the same compound, in experiment [4], the tube area decrease is 7% (inactive). The GLP1 secretion stimulation in experiment [5] was 2.2% (inactive). Besides, the inhibition of viability in experiment [6] was 78.6% (active). The viability decrease (inhibition) in experiment [7] is 92% (active); in experiment [8], 55.1% (active).
For the compound `c1ccc(-c2nc[nH]c2-c2ccccc2)cc1`, the nuclear beta-catenin stimulation in experiment [1] (at 10 µM) was 0.2% (inactive); in experiment [1] (stimulation, at 2 µM), 2.7%. Also, in experiment [2], the insulin secretion stimulation is -1.3% (inactive). The viability decrease in experiment [3] was -7.1% (inactive). The tube area decrease in experiment [4] was 12.1% (inactive). Besides, the GLP1 secretion stimulation in experiment [5] was 3.1% (inactive). The inhibition of viability in experiment [6] is -17.5% (inactive). Besides, the results for the viability decrease (inhibition) in experiment [7] and in experiment [8] were 55% (active) and -0.05% (inactive), respectively.
`COc1cc2c(cc1OC)C(=O)CC2`: the nuclear beta-catenin stimulation in experiment [1] (at 10 µM) was 0.3% (inactive); in experiment [1] (stimulation, at 2 µM) it was 2%. The insulin secretion stimulation in experiment [2] was 0.2% (inactive). The viability decrease in experiment [3] is -1.6% (inactive). Also, the tube area decrease in experiment [4] is 3.8% (inactive). In experiment [5], the GLP1 secretion stimulation was 3.1% (inactive). Besides, the inhibition of viability in experiment [6] was -8.1% (inactive). Moreover, the viability decrease (inhibition) in experiment [7] was 4.2% (inactive); in experiment [8], 14.9% (inactive).
For the compound `c1ccc2c(c1)CCc1ccccc1N2`, the nuclear beta-catenin stimulation in experiment [1] (at 10 µM) is 0.8% (inactive); in experiment [1] (stimulation, at 2 µM), 2.8%. The insulin secretion stimulation in experiment [2] is 0.55% (inactive). Also, the viability decrease in experiment [3] was 8.3% (inactive). In experiment [4], the tube area decrease is -22.5% (inactive). Also, the GLP1 secretion stimulation in experiment [5] was 2% (inactive). In experiment [6], the inhibition of viability was -2.9% (inactive). Further, the viability decrease (inhibition) in experiment [7] was -16.7% (inactive); in experiment [8] it was -6.2% (inactive).
Consider `CCC(C(=O)O)c1ccc(N2Cc3ccccc3C2=O)cc1` (stereo unspecified), for which the nuclear beta-catenin stimulation in experiment [1] (at 10 µM) is 0.8% (inactive); in experiment [1] (stimulation, at 2 µM), -0.1%. Moreover, the insulin secretion stimulation in experiment [2] was 1.25% (inactive). Also, the viability decrease in experiment [3] is 15.4% (inactive). Further, the tube area decrease in experiment [4] is -24.8% (inactive). Moreover, the GLP1 secretion stimulation in experiment [5] was 1% (inactive). In addition, the inhibition of viability in experiment [6] was -4.3% (inactive). Moreover, the viability decrease (inhibition) in experiment [7] is -8.7% (inactive); in experiment [8], -10% (inactive).
As for `CCCCN1CCCC[C@H]1C(=O)Nc1c(C)cccc1C`, the nuclear beta-catenin stimulation was 0.3% (inactive) in experiment [1] (at 10 µM) and 0.4% in experiment [1] (stimulation, at 2 µM). Besides, the insulin secretion stimulation in experiment [2] was 25.7% (active). In experiment [3], the viability decrease is 26.6% (inactive). Besides, the tube area decrease in experiment [4] is -20.3% (inactive). For the same compound, in experiment [5], the GLP1 secretion stimulation was 2.9% (inactive). Moreover, the inhibition of viability in experiment [6] was 23.7% (inactive). Further, the values for the viability decrease (inhibition) in experiment [7] and in experiment [8] were 21.1% (inactive) and 23.1% (inactive), respectively.
